Results on seven molecules are retold here after PubChem BioAssay (NCATS).

A short description of test [1]: Cell Viability - H-4-II-E (AID 543). Also: % is scaled to controls: 0 for no effect and ±100 for the full control effect; nearly all actives have a fitted effect of over 35% in size. A digest of the protocol: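 Rat hepatoma H-4-II-E cells (1500/well) were plated, incubated 5 hr at 37 °C, then exposed to compounds for 40 hr at 37 °C. Cellular ATP was read by CellTiter-Glo luminescence; AC50 came from Hill-equation fits of concentration-response data.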
Test [2] in a line: Cell Viability - SH-SY5Y (AID 544). Also: nearly all actives have a fitted effect of over 55% in size. The following applies: SH-SY5Y neuroblastoma cell viability; viability change, negative = cytotoxic: at 92.2 µM (top of the series). A digest of the protocol:
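Human neuroblastoma SH-SY5Y cells (1500/well) in complete medium were exposed to compounds for 40 hr at 37 °C; intracellular ATP was then quantified by CellTiter-Glo luminescence after 20 min at room temperature. AC50 came from Hill-equation concentration-response fits.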

A short description of test [3]: Cell Viability - Renal Proximal Tubule (AID 545). Also: nearly all actives have a fitted effect of over 40% in size. The gist of the method:
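Primary rat renal proximal tubule cells (1000/well) were treated with compounds for 40 hr at 37 °C in complete medium. Intracellular ATP was measured by CellTiter-Glo luminescence, and AC50 values came from Hill-equation fits of concentration-response data.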

Test [4] can be described thus: Cell Viability - Mesenchymal (AID 546).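 Also: cells exposed to compound for 40 hours before reading.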 The gist of the method:
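Normal human renal glomerulus-derived kidney mesenchymal cells, 1000 per well in complete medium, were treated with compounds for 40 hr at 37 °C. Viability was read as intracellular ATP by CellTiter-Glo luminescence; AC50 values came from Hill-equation fits of qHTS concentration-response data.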

The nature of test [5]: Cellular Toxicity (caspase-3) HepG2 (AID 654).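 Also: cells exposed to compound for 16 hours before reading; 0% = DMSO alone and 100% = caspase signal from 100 µM tamoxifen.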 A digest of the protocol:
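HepG2 cells (1500/well) in complete medium were treated with compounds for 16 hr at 37 °C. Caspase-3/7 activity was then read as luminescence from peptide-aminoluciferin cleavage. AC50 came from Hill fits, normalized to DMSO and 100 uM tamoxifen.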

The nature of test [6]: Cellular Toxicity (caspase-3) HUV-EC-C (AID 656). The gist of the method: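 HUV-EC-C endothelial cells, 1000/well, were pre-incubated 5 hr at 37°C, then exposed to compounds for 16 hr at 37°C. Caspase-Glo 3/7 luminescence was read after 20 min at room temperature. AC50 came from Hill fits, normalized to DMSO and 100 uM tamoxifen.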
Test [7] in a line: Cellular Toxicity (caspase-3) SHSY5Y (AID 657). The gist of the method: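 SH-SY5Y human neuroblastoma cells (1500/well) were treated with compounds for 16 h at 37 °C, then Caspase-Glo 3/7 luminescence was read after 1 h at room temperature. Data normalized to DMSO and 10 uM staurosporine; AC50 from Hill fits.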
The nature of test [8]: Cellular Toxicity (caspase-3) BJ (AID 658).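 Also: 0% = DMSO basal and 100% = 10 µM staurosporine.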 The gist of the method: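 Luminescent aminoluciferin-substrate cleavage reports caspase 3/7 activity in normal human BJ fibroblasts after 16 hr compound exposure at 37 °C. Normalized to DMSO (basal) and 10 uM staurosporine (100%); AC50 from Hill fit of concentration-response.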
The nature of test [9]: Cellular Toxicity (caspase-3) MRC-5 (AID 659).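 Also: 0% = DMSO basal and 100% = 10 µM staurosporine.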 A digest of the protocol:
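Luminescence from caspase-cleaved aminoluciferin substrate (Caspase-Glo 3/7, 1 hr RT) reports caspase 3/7 activity in MRC-5 lung fibroblasts after 16 hr compound exposure. Normalized to DMSO basal and 10 uM staurosporine as 100%; AC50 from Hill fits.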

Test [10] in a line: Cellular Toxicity (caspase-3) Mesangial (AID 660).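 Also: cells exposed to compound for 16 h before the caspase read.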 The following applies: mesangial cells, normalized: DMSO 0%, 100 µM tamoxifen 100%; at 91.7 µM (top of the series). The gist of the method:
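Human renal glomerular mesangial cells (1000/well) were treated with compounds for 16 h at 37 °C in complete medium, then caspase 3/7 activity was read by Caspase-Glo luminescence. Data were normalized to DMSO and 100 uM tamoxifen; AC50 from Hill fits.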

Test [11] in a line: Cellular Toxicity (caspase-3) SK-N-SH (AID 661).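 Also: 0% = DMSO basal and 100% = 10 µM staurosporine.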 The gist of the method:
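SK-N-SH human neuroblastoma cells (1500/well) were treated with compounds for 16 hr at 37 °C in complete medium; caspase 3/7 activity was read by Caspase-Glo luminescence. AC50 came from Hill fits of data normalized to DMSO and 10 uM staurosporine.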

The nature of test [12]: Cellular Toxicity (caspase-3) H-4-II-E (AID 663).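 Also: cells exposed to compound for 16 hr before readout.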 The following applies: H-4-II-E rat hepatoma, scaled: DMSO 0%, 100 µM tamoxifen 100%; at 92.2 µM (top of the series). The gist of the method:
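Luminescence from caspase-cleaved aminoluciferin substrate, read 20 min after reagent addition, reports caspase 3/7 activation in rat H-4-II-E cells after 16 hr compound exposure. Normalized to DMSO (basal) and 100 uM tamoxifen (100%); AC50 from Hill fits.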

Test [13] can be described thus: Cellular Toxicity (caspase-3) Hek293 (AID 664).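 Also: cells exposed to compound for 16 h at 37 °C before readout.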 The following applies: HEK293 caspase-3 activation, DMSO = 0%, 100 µM tamoxifen = 100%; at 92.2 µM (top of the series). The gist of the method: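 HEK293 cells were exposed to compounds in complete medium for 16 hr at 37 °C, then caspase-3/7 activity was read by Caspase-Glo 3/7 luminescence after 20 min at room temperature. Data normalized to DMSO and 100 uM tamoxifen; AC50 from Hill fits.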

A short description of test [14]: Cellular Toxicity (caspase-3) N2a (AID 665).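 Also: compound exposure lasted 16 h at 37 °C before readout.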 The gist of the method:
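Mouse N2a neuroblastoma cells (1500/well) were treated with compounds for 16 h at 37 °C, then caspase-3/7 activity was read by Caspase-Glo luminescence after 1 h at room temperature. Data were normalized to DMSO and 10 uM staurosporine; AC50 from Hill fits.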

A short description of test [15]: Cellular Toxicity (caspase-3) NIH 3T3 (AID 666). The gist of the method: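 Mouse NIH 3T3 fibroblasts (1000 cells/well) were treated with compound for 16 hr at 37°C in complete medium; caspase-3/7 activity was read by Caspase-Glo luminescence. Normalized to DMSO and 100 uM tamoxifen; AC50 from Hill fits.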
A short description of test [16]: Cellular Toxicity (caspase-3) Renal Proximal Tubule (AID 667).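 Also: cells exposed to compound for 16 hours at 37 °C before detection; 0% = DMSO basal and 100% = 10 µM staurosporine.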 The following applies: Potency: caspase-3 activation. The gist of the method: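 Primary rat proximal tubule cells, 1000/well, 5 h plating at 37 °C, then compound 16 h at 37 °C. Caspase-Glo 3/7 reagent, 1 h RT, luminescence. Normalized to DMSO (basal) and 10 uM staurosporine (100%); Hill-fit AC50.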
The target in test [17] is Cytochrome P450 3A4 (Homo sapiens) (UniProt P08684). The experiment in a line: qHTS Assay for Inhibitors and Substrates of Cytochrome P450 3A4 (AID 884). Also: nearly all actives have a fitted effect of over 50% in size. Also: potency is read from the fitted curve at half-maximal effect. The gist of the method: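 20 nM human CYP3A4 with 25 uM Luciferin-PPXE (at KM) in 200 mM KPO4, preincubated 10 min with compound; NADPH regeneration started a 60 min RT reaction. Luciferin detected by luminescence, normalized to 57 uM ketoconazole as full inhibition.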
Cytochrome P450 3A4 (Homo sapiens), sequence (P08684 whole entry, looked up): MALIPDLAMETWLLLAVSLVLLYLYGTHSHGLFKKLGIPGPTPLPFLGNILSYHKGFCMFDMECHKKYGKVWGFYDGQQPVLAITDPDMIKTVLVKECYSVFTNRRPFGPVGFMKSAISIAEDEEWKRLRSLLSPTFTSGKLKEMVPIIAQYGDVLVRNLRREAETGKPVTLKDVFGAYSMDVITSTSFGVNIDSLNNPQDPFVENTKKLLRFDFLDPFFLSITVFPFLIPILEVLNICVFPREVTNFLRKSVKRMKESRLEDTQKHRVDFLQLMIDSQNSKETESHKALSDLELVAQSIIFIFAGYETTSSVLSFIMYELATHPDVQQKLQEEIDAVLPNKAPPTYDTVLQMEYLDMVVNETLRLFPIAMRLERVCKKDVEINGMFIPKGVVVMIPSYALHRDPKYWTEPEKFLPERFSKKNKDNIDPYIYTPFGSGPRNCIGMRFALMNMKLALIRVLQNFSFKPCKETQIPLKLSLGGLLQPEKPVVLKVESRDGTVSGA

Test [18] is described as follows: Cell Viability - LYMP2-001 (AID 921).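 Also: 0% = DMSO only and full inhibition = tetraoctylammonium bromide control wells; nearly all actives have a fitted effect of over 70% in size.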 The gist of the method: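 Human lymphoblastoid cells (Coriell), 2500 per well, were preincubated 5 hr at 37 C, then exposed to compounds in complete medium for 24 hr at 37 C. Cellular ATP was read by CellTiter-Glo luminescence; AC50 from Hill fits of concentration-response data.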
Test [19] is described as follows: Cellular Toxicity (caspase-3) Jurkat (AID 655).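 Also: cells exposed to compound for 16 h at 37 °C before reading.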 The following applies: Jurkat caspase-3 activation, luminescence; caspase-3 activation: at 92.2 µM (top of the series), DMSO = 0%, tamoxifen = 100%. A digest of the protocol: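 Jurkat cells (5000/well) in complete medium were treated with compounds for 16 hr at 37 °C, then Caspase-Glo 3/7 luminescence was read after 20 min at room temperature. Data normalized to DMSO (basal) and 100 uM tamoxifen (100%); AC50 from Hill fit.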

The target in test [20] is Cytochrome P450 3A4 (Homo sapiens) (UniProt P08684). Kind of test: qHTS Assay for Activators of Cytochrome P450 3A4 (AID 885). Also: nearly all actives have a fitted effect of over 65% in size. The gist of the method:
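Human CYP3A4 (20 nM) with Luciferin-PPXE at 25 uM (its KM) in 200 mM KPO4; 10 min compound preincubation, then NADPH regeneration and 60 min reaction at RT. Luciferin read by luminescence; normalized to 57 uM ketoconazole full inhibition.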
A general note: In qHTS, concentration-response curves come from the screen itself.

Values without a mark were called inactive. Results filed as inconclusive are left out. The source made the active and inactive calls. Calls follow the shape of the dose curve; as a rule, active = well fitted curve in the direction sought with a large enough effect; inconclusive = small, poorly fitted or top-dose-only effect, or another doubt; inactive = no such curve, though single readings can be large; an effect the other way counts as inactive or inconclusive.

Regarding `NC(N)=S`, the Potency result in [1], in test [2], in [3], in test [4], in test [5] and in test [16] was “inactive” throughout. Besides, the Potency result in test [17] and in test [18] was “inactive” each time. Further, the molecule was called inactive in test [6], in [7], in test [8], in test [9], in test [11] and in test [14]. Further, the molecule was called inactive in [15]. Also, the figures for the caspase-3 activation in [10], in test [12] and in test [13] were -0.0158%, 1.67% and -1.2%, respectively.

As to `CCOc1cccc(N)c1`, the Potency entry in test [1], in [2], in test [3], in [4], in test [5] and in [16] was “inactive” each time. The Potency result in [18] is “inactive”. Also, the caspase-3 activation was -1.1% in test [19], 0.896% in test [10], 1.28% in test [12] and -0.477% in test [13]. The molecule was classed as inactive in test [7], in test [9], in test [11], in test [14], in test [15] and in test [20]. Also, in test [17], the Potency was 31.6 µM (active).

For the molecule `Cc1ccccc1C(=O)O`, the Potency entry in test [1], in test [2], in test [3], in [4], in test [5] and in test [16] was “inactive” each time. The Potency entry in test [17] and in test [18] was “inactive” each time. Moreover, the molecule was classed as inactive in test [6], in test [7], in [9], in [11], in test [14] and in [15]. The caspase-3 activation is -0.934% in test [10], -0.229% in test [12] and -3.25% in test [13].

`CC/C=C1/OC(=O)c2ccccc21`: the Potency entry in test [1], in [2], in test [3], in test [4], in test [5] and in test [16] was “inactive” each time. In addition, the Potency entry in test [18] is “inactive”. Further, the outcome in test [6], in test [7], in [8], in [9], in [14] and in test [15] was inactive. Moreover, the caspase-3 activation in test [10] was 0.157%; in test [12], 0.49%; in test [13], 1.13%.

`Oc1c(Cl)ccc(Cl)c1Cl`: the Potency result in test [1], in test [2], in test [3], in test [4], in [5] and in [16] was “inactive” in each case. In addition, the Potency result in [17] and in [18] was “inactive” in each case. Further, the caspase-3 activation in test [19] was 0.893%; in test [10] it was 0.532%; in test [12], 0.28%; in test [13], 4.28%. In addition, the result in [7], in test [8], in test [9], in test [11], in test [14] and in test [15] was inactive.

As to `Cc1c(N)cccc1N`, the Potency result in test [1], in [2], in test [3], in [4], in test [5] and in [16] was “inactive” each time. In test [18], the Potency result is “inactive”. Also, the caspase-3 activation was -0.535% in test [19], -0.29% in test [10], 0.28% in test [12] and 0.0499% in [13]. Besides, the result in test [7], in test [8], in test [9], in test [11], in test [14] and in [15] was inactive.

Regarding `C(=C/c1ccccc1)/c1ccccc1`, the Potency entry in [1], in test [2], in test [3], in test [4], in [5] and in [16] was “inactive” in each case. In addition, the Potency result in [17] and in [18] was “inactive” each time. Also, the call in test [6], in test [7], in [8], in test [9], in test [14] and in test [15] was inactive. The caspase-3 activation was 0.853% in [10], 0.852% in [12] and 5.17% in [13].
